A short description of experiment [1]: NCI Yeast Anticancer Drug Screen. Data for the rad50 strain (AID 155).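 Also: 0% = growth of vehicle-only cultures of the same strain.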 As to conditions: S. cerevisiae rad50 strain growth inhibition; at 50.0 µM; active compounds read high. A digest of the protocol: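 DNA repair mutant yeast, compound exposure, growth read-out; inhibition is taken relative to vehicle.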
The nature of experiment [2]: NCI Yeast Anticancer Drug Screen. Data for the mec2-1 strain (AID 157). As to conditions: S. cerevisiae mec2-1 strain, at 50.0 µM, active compounds read high. A digest of the protocol:
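Using mec2-1 yeast: add compound, measure growth, express inhibition versus vehicle-treated cultures.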

Experiment [3] is described as follows: NCI Yeast Anticancer Drug Screen. Data for the sgs1 mgt1 strain (AID 161).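 Also: 0% = growth of cultures given vehicle only.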 The settings on record: S. cerevisiae sgs1 mgt1 strain, at 50.0 µM, active compounds read high. A digest of the protocol: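 Compounds are added to genetically altered yeast, and growth is compared with cultures given vehicle alone to give percent inhibition.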
Experiment [4] in a line: NCI Yeast Anticancer Drug Screen. Data for the cln2 rad14 strain (AID 165).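 Also: 0% = growth equal to vehicle treated cultures.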 The settings on record: S. cerevisiae cln2 rad14 strain, at 50.0 µM, active compounds read high. A digest of the protocol:
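Yeast strain cln2 rad14, bearing defects in cell cycle control and DNA repair, serves as the test system; values reflect growth inhibition compared with vehicle.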

A short description of experiment [5]: NCI Yeast Anticancer Drug Screen. Data for the bub3 strain (AID 167). The settings on record: S. cerevisiae bub3 mutant strain, at 50.0 µM, active compounds read high. A digest of the protocol: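 In this screen, a yeast mutant lacking normal mitotic checkpoint function is challenged with compound. Relative growth versus vehicle gives the inhibition value.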
Experiment [6] in a line: NCI Yeast Anticancer Drug Screen. Data for the mlh1 rad18 strain (AID 175). As to conditions: S. cerevisiae mlh1 rad18 strain growth inhibition; at 50.0 µM; active compounds read high. A digest of the protocol: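 Steps: expose repair-defective yeast to compound; measure growth; express inhibition against vehicle-treated controls.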

The panel holds about 79,000 compounds, 15% with a hit somewhere; the sample as a whole holds those more often. A number with no mark means an inactive call. Calls of active or inactive are those of the source. Rule as the data show it: active = growth inhibition above about 70%; inactive = the rest.

On to `CCOc1ccc(NC(=O)C(=O)C(C(=O)c2ccc3ccccc3c2)C2OC(=O)c3ccccc32)cc1` (stereo not given), for which the growth inhibition in experiment [1] was 13.1%; in experiment [2] it was 3.45%; in experiment [3], -2.4%; in experiment [4], -17.6%; in experiment [5], 7.85%; in experiment [6], 6.8%.
Regarding `Cc1nnc(N)c(C#N)c1C`, the growth inhibition in experiment [1] is -8.45%; in experiment [2], 2.3%; in experiment [3] it was 16.6%; in experiment [4] it was -56.9%; in experiment [5], 4.45%; in experiment [6] it was -1.85%.
With `CC1OC2=N[C@@H]1C(=O)N[C@@H](C(C)C)C1=N[C@H](C(=O)N[C@@H](C(C)C)C3=N[C@H](C(=O)N[C@@H](C(C)C)C4=N[C@H](C(=O)N[C@H]2C(C)C)C(C)O4)C(C)O3)C(C)O1` (stereo not given in full), the growth inhibition in experiment [1] was 6.9%; in experiment [2], 3.55%; in experiment [3] it was 3.55%; in experiment [4] it was 19.1%; in experiment [5] it was 14.8%; in experiment [6] it was 9.55%.
Regarding `Cc1cc(Br)c(O)c(-c2cscn2)c1`, the growth inhibition was -17.6% in experiment [1]; -34.8% in experiment [2]; 11.8% in experiment [3]; 28.9% in experiment [4]; 16.8% in experiment [5]; 3% in experiment [6].
On to `COC(=O)c1c(C)ccc(C)c1C(=O)c1c(C)cc(C)cc1C`, for which the growth inhibition was -14.6% in experiment [1]; 11.5% in experiment [2]; 5% in experiment [3]; -28.1% in experiment [4]; 24.3% in experiment [5]; 4.1% in experiment [6].
As for `CN(O)C(=O)Cc1ccccc1`, the growth inhibition in experiment [1] was 3.5%; in experiment [2], 6.05%; in experiment [3] it was -0.1%; in experiment [4], 15.8%; in experiment [5], 13.9%; in experiment [6], 16.4%.
As to `CCOc1ccc(-c2cc(-c3ccc(OCC)cc3)cc(-c3ccc(OCC)cc3)c2)cc1`, the growth inhibition in experiment [1] was -2.05%; in experiment [2], -9.7%; in experiment [3] it was 1.3%; in experiment [4] it was -7.2%; in experiment [5], -5.05%; in experiment [6], -2.85%.
Regarding `OC1c2ccccc2CCCC1N1CCCCC1` (stereo not given), the growth inhibition in experiment [1] was 41%; in experiment [2] it was 5.35%; in experiment [3] it was 27.8%; in experiment [4] it was 6.75%; in experiment [5], 12.1%; in experiment [6], 16.9%.
Turning to `NNc1cc(S(=O)(=O)O)cc(C(=O)O)c1O`, the growth inhibition in experiment [1] is 14.5%; in experiment [2], 49%; in experiment [3], 31.4%; in experiment [4], -1.65%; in experiment [5], 42.1%; in experiment [6], 39.9%.
For `COc1c(OC2OC(CO)C(O)C(O)C2O)cc2occ(-c3ccc4c(c3)OCO4)c(=O)c2c1O` (stereo not given), the growth inhibition in experiment [1] was 23.6%; in experiment [2] it was -9.7%; in experiment [3], -10%; in experiment [4], 4.6%; in experiment [5], 12.1%; in experiment [6] it was 18.6%.
Take `CCCCN(CCCC)CC(O)c1cc(OC)c2cc(Cl)cc(Cl)c2n1` (stereo not given): the growth inhibition is 99.5% (active) in experiment [1]; 99.8% (active) in experiment [2]; 99.8% (active) in experiment [3]; 99.3% (active) in experiment [4]; 99.2% (active) in experiment [5]; 99.7% (active) in experiment [6].
For the compound `NC(=O)c1ccccc1O`, the growth inhibition in experiment [1] was 13.5%; in experiment [2], 5.15%; in experiment [3] it was 11.4%; in experiment [4], 6.2%; in experiment [5] it was 0.6%; in experiment [6], 15.2%.
For the compound `C=C(C)c1ccc2c(c1)C(=O)C[C@@H]1[C@](C)(C#N)CCC[C@]21C`, the growth inhibition in experiment [1] was -19.9%; in experiment [2] it was -16.3%; in experiment [3] it was 32.2%; in experiment [4], -52%; in experiment [5], 46.9%; in experiment [6] it was -33.9%.
`CCOC(=O)c1ccc(Nc2cnc3ccc(C(F)(F)F)cc3n2)cc1`: the growth inhibition in experiment [1] is 14.4%; in experiment [2] it was -2.35%; in experiment [3], 24.9%; in experiment [4], 14.9%; in experiment [5] it was 30.9%; in experiment [6], -32.8%.
On to `CCCCOc1ccc2nc(C)cc(N/N=C/c3ccc(OC)c4ccccc34)c2c1`, for which the growth inhibition in experiment [1] is 46.4%; in experiment [2], 19.6%; in experiment [3], 44.1%; in experiment [4], 42.9%; in experiment [5] it was -2.35%; in experiment [6] it was 41.1%.
For the compound `CC12CCC3C(CCC4CCCCC43C)C1CC/C2=N\O` (stereo not given), the growth inhibition in experiment [1] is 90.2% (active); in experiment [2], 45.6%; in experiment [3], 79.8% (active); in experiment [4], 39.8%; in experiment [5], 85.5% (active); in experiment [6], 96.5% (active).
Regarding `O=[N+]([O-])c1cccnc1Sc1ncccn1`, the growth inhibition is -7.25% in experiment [1]; -12.2% in experiment [2]; -10.2% in experiment [3]; -23.1% in experiment [4]; -25.6% in experiment [5]; -6.2% in experiment [6].
For `Cc1cc(S(=O)(=O)/N=C(/NN)Nc2ccc(Cl)cc2)c(S)cc1Cl`, the growth inhibition in experiment [1] was 22.6%; in experiment [2] it was 8.15%; in experiment [3] it was 19.9%; in experiment [4], 3.8%; in experiment [5], 27.5%; in experiment [6], 29.9%.
`FC(F)(F)c1cc(C2SCc3nc4ccccc4n32)cc(C(F)(F)F)c1` (stereo not given): the growth inhibition in experiment [1] was -5.25%; in experiment [2], -23%; in experiment [3] it was -7.9%; in experiment [4], 6.95%; in experiment [5] it was -4.35%; in experiment [6] it was -17.4%.
On to `CCOc1ccc(-n2c(=O)c(N=Nc3ccccc3Cl)c(O)n(-c3ccc(Br)cc3)c2=S)cc1`, for which the growth inhibition in experiment [1] is 38.5%; in experiment [2], 17.9%; in experiment [3], 52.1%; in experiment [4] it was 12.7%; in experiment [5] it was -11.7%; in experiment [6], 5.8%.

Source of the values: PubChem BioAssay (NCI).
